# Source: PubChem BioAssay
# Ub-GFP proteasome – proteasome inhibitors stabilizing ubiquitin-GFP reporter | Ubiquitin-GFP reporter cells, proteasome inhibition, GFP fluorescence; response scale: untreated = 0%, 10 µM MG-132 = 100% | Potency, µM (series often up to 45.9 µM), for the others: at the top dose activation (GFP accumulation), hits mostly activators | 67,000 tested, under 10 active | AID 526; active = well fitted activation curve with a large enough effect, not every such curve was filed as active; inconclusive = small, poorly fitted or top-dose-only effect, or another doubt; inactive = no such curve, though single readings can be large or run the other way; also: potency is read from the fitted curve at half-maximal effect
#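 Proteasome block read as GFP accumulation: ubiquitin(G76V)-GFP U2OS cells exposed to compound (2.9 nM–46 uM) for 4 hr at 37 C. Normalization used untreated cells as 0% and 10 uM MG-132 as 100%; concentration-response curves fitted.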
# PK Bst – pyruvate kinase (B. stearothermophilus) modulation. purified pyruvate kinase, luminescence ATP production; ribose 5-phosphate activator present at AC10. 51,000 compounds, 1.2% hits. AID 361. Potency, µM; in the data active = potency below about 11 µM; inconclusive = mostly about 12 µM to 25 µM;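 the screen sought inhibitors and activators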;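 also: potency is read from the fitted curve at half-maximal effect; scaled between full activation by ribose 5 phosphate and full inhibition by luteolin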
# FLuc inh – firefly luciferase inhibition | P08659 | purified firefly luciferase, luminescence, 8 min | Potency, µM (top dose mostly 57.1 µM), for inactives: at the top dose activity change, negative = inhibition, usual class: inhibitors | 72,000 compounds, 2.2% hits | AID 411; also: potency is read from the fitted curve at half-maximal effect; % is scaled to controls: 0 for no effect and ±100 for the full control effect; nearly all actives have a fitted effect of over 40% in size
#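 Luminescence read-out after 8 min at room temperature; enzyme reaction used luciferin plus 10 uM ATP (linear range) in imidazole buffer pH 7.2 with KCl, MgCl2, Tween 20 and BSA. Each sample was run as a titration.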
# HBB splicing – alters splicing of the hemoglobin beta chain. HBB splicing reporter cell assay, activation; EGFP reporter with mutant IVS2-654 intron; response scale: normalised to 500 nM splice-correcting PNA. Potency, µM (titrated, usually from 46.1 µM), for the others: at the top dose activation, usual class: activators. 65,000 compounds, 0.06% hits; also: potency is read from the fitted curve at half-maximal effect; 0% is about no effect
#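 HeLa cells stably expressing EGFP interrupted by mutant beta-globin intron 2 (IVS2-654), 500/well in 2% FCS. Treated with compound for 2 days at 37C. Splicing correction scored as total well GFP intensity (488 nm excitation, 500-520 nm emission); 500 nM antisense PNA served as control.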
# GBA mod – human lysosomal glucosylceramidase modulation | P04062 | purified enzyme, resorufin glucoside fluorescence (screen aimed at inhibitors), 20 min | Potency, µM | 48,000 compounds, 1.1% hits | AID 360; in the data active = potency below about 15 µM; inconclusive = mostly about 16 µM to 33 µM;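 also: potency is read from the fitted curve at half-maximal effect; the screen sought inhibitors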
# Target sequence (P04062 whole entry, looked up): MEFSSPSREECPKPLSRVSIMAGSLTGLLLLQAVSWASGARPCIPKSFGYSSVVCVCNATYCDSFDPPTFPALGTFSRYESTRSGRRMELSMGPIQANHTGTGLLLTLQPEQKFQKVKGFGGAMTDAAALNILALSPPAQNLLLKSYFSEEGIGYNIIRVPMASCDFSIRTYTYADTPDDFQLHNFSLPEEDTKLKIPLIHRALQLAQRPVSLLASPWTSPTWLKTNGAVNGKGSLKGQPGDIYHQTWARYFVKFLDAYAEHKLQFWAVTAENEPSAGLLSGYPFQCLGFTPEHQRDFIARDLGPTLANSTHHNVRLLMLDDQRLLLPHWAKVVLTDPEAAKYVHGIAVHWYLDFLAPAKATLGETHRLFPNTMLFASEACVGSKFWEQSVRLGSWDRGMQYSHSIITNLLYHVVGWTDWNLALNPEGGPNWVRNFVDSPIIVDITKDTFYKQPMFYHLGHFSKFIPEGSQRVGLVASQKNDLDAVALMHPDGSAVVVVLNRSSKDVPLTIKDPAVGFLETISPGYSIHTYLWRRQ
#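 Wild-type enzyme at 0.2 nM final in 50mM citric acid/KH2PO4, 10mM sodium taurocholate, 0.01% tween-20, pH 5.9, with resorufin beta-D-glucopyranoside at 30 uM final. Compounds titrated, 20 min at RT, red fluorescence read; AC50 from titration.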
# Epigenetic mod – epigenetic GFP locus derepression in mouse cells. mouse C127i GFP locus derepression, cytometry, 30 h. Potency, µM (highest dose often 46.1 µM), for inactives: at the top dose GFP derepression (activation). 68,000 compounds, 0.09% hits. AID 597; also: % of control where 0% means no effect
#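 Derepression screen: silenced CMV-GFP reporter in murine C127i cells, 30 h compound incubation at 37 C, washed cells imaged by laser-scanning cytometer to enumerate GFP-expressing objects of 20 to 120 um.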
# Active calls of the source: *; i = inactive; ? = inconclusive; · = no result shown; ! = not confirmed by another sample; [ ] = another dose, or the depositor's remark. Shown are actives, neighbours in structure and some others; about 3.3% of the full set was active somewhere. Unless noted, calls follow the shape of the dose curve; as a rule, active = well fitted curve in the direction sought with a large enough effect; inconclusive = small, poorly fitted or top-dose-only effect, or another doubt; inactive = no such curve, though single readings can be large; an effect the other way counts as inactive or inconclusive.
SMILES,Ub-GFP proteasome,PK Bst,FLuc inh,HBB splicing,GBA mod,Epigenetic mod
O=C(Nc1ccc(OC(=O)c2cccs2)cc1)c1ccco1,1%,i,25µM*,·,>77,1%
CCCC[C@@H]1CN2[C@H](c3ccc(Br)cc3)[C@@H](C)CC[C@H]2C(=O)O1,·,·,2%[11.4 µM],4%[9.22 µM],·,·
COc1cc2nc(N3CC=[N+](C(=O)c4ccco4)CC3)nc(N)c2cc1OC,-2%,·,0%,0%,·,-1%
CC(C)OCCCNc1ncnc2c1cnn2-c1ccccc1,·,8.9*,4µM*,·,·,2%[20.6 µM]
CC(=NCc1ccco1)c1c(O)n(C2CCCCC2)c(=O)[nH]c1=O,7%,·,1%,1%[1.84 µM],>77,-2%
O=C(COc1ccc(F)cc1)Nc1nccs1,9%,·,13µM*,-1%,·,·
CC(C)C(=O)NC(=O)C1CCCN1C(=O)/C=C/c1ccccc1 (stereo not given),·,·,·,2%[9.22 µM],·,·
O=C(Nc1ccc(Nc2ccccc2)cc1)N1CCOCC1,4%,>57,-7%,3%,2*,0%
CC(C)C[C@@H](CC(=O)N[C@@H](CCCN)CC(=O)N[C@@H]1CCCC[C@H]1C(=O)N[C@H](CC(=O)N[C@@H](CCC(=O)O)CC(=O)O)Cc1c[nH]c2ccccc12)NC(=O)[C@@H]1CNCC[C@H]1N,·,·,·,0%,·,·
CN1C=CC(=C2C(=O)c3ccccc3C2=O)C=C1,-16%,·,7.9µM*,0%,·,-2%
COc1cc(C(=O)NCCC2=CCCCC2)cc(OC)c1OC,1%[9.17 µM],·,1%,2%[0.0738 µM],·,-2%
CO[C@H]1COC(=O)C/C=C\[C@@H](C)COC(=O)[C@@H](CCSC)NC(=O)C/C=C\[C@@H]1C,·,·,1%[11.4 µM],1%[9.22 µM],·,·
CC/C(C)=N/O,·,·,·,0%,·,·
O=C(Nc1ccc2nc(-c3ccco3)[nH]c2c1)c1cccs1,-7%,10*,13µM*,2%,>77,3%
Cc1nc(NC2CCCCC2)c2nc(-c3ccccc3)n(CCCN(C)C)c2n1,8%,·,·,-1%,·,·
N#Cc1nc(-c2ccc(OCc3ccc(Cl)cc3)cc2)oc1NCc1cccnc1,-1%,2.7*,-2%,4%[0.369 µM],>77,4%
CN(C)c1nc(-c2ccoc2)nc2ccccc12,2%,·,-1%[2.29 µM],-1%,·,-1%[9.22 µM]
Cc1c(C(=O)OCCOc2ccccc2)[nH]c2c1C(=O)CCC2,-13%,?,10µM*,-3%,·,-4%
COc1cc(-c2nnc3sc(-c4cccs4)nn23)cc(OC)c1OC,-7%,2.8*,1%,1%[1.84 µM],>77,-2%
CCN(CC)c1ccc2cc(-c3nc4ccccc4n3C)c(=O)oc2c1,?,·,-27%,?,·,10µM*
O=C(CSc1ncccc1-c1nc2ccccc2[nH]1)NCc1ccco1,2%,·,?,-2%,·,4%
COc1ccc(CNC(=O)c2cc(-c3ccccc3OC)on2)cc1,6%,>57,-12%,1%,11*,0%
O=C(CSc1nnnn1-c1cccc2ccccc12)N1CCOCC1,1%,8*,-2%,3%,>77,3%
N#Cc1nc(-c2ccc(OCc3ccccc3)cc2)oc1NCc1cccnc1,2%,·,0%,-3%[0.369 µM],>77,-1%
Cc1occc1C(=O)Nc1ccc2c(c1)CCC2,0%,·,25µM*,3%,>77,0%
SMILES,Ub-GFP proteasome,PK Bst,FLuc inh,HBB splicing,GBA mod,Epigenetic mod
CC1CC(C)(C)Nc2ccc(OC(=O)c3ccco3)cc21 (stereo not given),-5%,·,13µM*,-1%[9.22 µM],·,?
Cc1nn(C(=O)c2ccc3c(c2)OCO3)c(N)c1-c1ccccc1,-9%,·,2µM*,0%,·,·
CC1(C)Cc2nc3sc4c(SCC(=O)NCc5ccco5)ncnc4c3cc2CO1,6%,i,5µM*,1%,>77,7%
CC(C)[C@@H](CC(=O)N[C@@H]1CCCC[C@H]1C(=O)N[C@H](CC(=O)N[C@@H](CCC(=O)O)CC(=O)O)Cc1c[nH]c2ccccc12)NC(=O)C[C@H](Cc1ccccc1)NC(=O)[C@@H]1CCCC[C@H]1N,·,·,·,1%,·,·
Cc1cc(N2CCN(C)CC2)nc2ccc(NC(=O)c3ccc4c(c3)OCO4)cc12,-4%,·,25µM*,0%,1.1*,4%
CC(=O)c1cccc(NC(=O)NCCS(C)=O)c1 (stereo not given),5%,>57,0%,·,>77,0%
c1ccc2nc(-c3nc4ccccc4o3)ccc2c1,6%,1.5*,1.3µM*,0%,?,0%
CCCCC#CC1C=CC(Oc2cc(OC)c(OC)c(OC)c2)C(COC(=O)OCC)O1 (stereo not given),·,·,·,-1%[9.22 µM],·,·
CCCOc1ccc(-c2nnc(N)s2)cc1,·,?,13µM*,·,·,5%[20.6 µM]
CCOC(=O)OCC1OC(c2ccc(C(C)=O)cc2)C=CC1OC(=O)OCC (stereo not given),·,·,·,1%[9.22 µM],·,·
COc1cccc(N2CCN(Cc3nc(N)nc(Nc4ccccc4OC)n3)CC2)c1,0%,>57,2%,0%[57.5 µM],3.9*,-2%
CCOC(=O)C(/C(N)=N/C(=O)Nc1ccccc1)=C(\C)O,0%,·,13µM*,-1%,·,4%
Cc1c(N=C/C=C/c2ccccc2)cnn1C,6%,·,16µM*,-1%[57.5 µM],>77,4%
Brc1cccc(-c2nnc(-c3ccccc3)o2)c1,-24%,i,16µM*,-1%,·,3%
CCOC(=O)OCC1OC(c2ccccc2)C=CC1OC(=O)OCC (stereo not given),·,·,·,1%[9.22 µM],·,·
CN(C)c1ccc(-c2ccc3ncnc(-n4ccnc4)c3c2)cc1,16%,·,-2%[2.29 µM],1%,·,5%[9.22 µM]
O=C(Nc1ccc2c(c1)nc1n2CCN(C2CCCCC2)C1)c1ccco1,-3%,>57,-6%,5%,i,-3%
COc1ccc2c(c1OC)C(=O)N1c3cccc(Cl)c3C(=O)OC21 (stereo not given),12%,>57,-3%,1%,>77,0%
COCCn1c(N)c(C(=O)Nc2sc3c(c2C(=O)OC)CCCC3)c2nc3ccccc3nc21,-5%,>57,4%,0%[57.5 µM],7.6*,2%
CC(C)CO/N=C1/C[C@@H](O)[C@@H](O)[C@@H]2[C@H]3C(=O)N(c4ccc(F)cc4F)C(=O)[C@@H]3CC[C@H]12,·,·,2%[11.4 µM],1%[9.22 µM],·,·
Cc1cnc(C(=O)Nc2ccc(F)c(F)c2)cn1,1%,>57,-2%,-1%,>77,-2%
Cc1cc(NC(=O)c2ccc(NC(=O)c3cccs3)cc2)no1,10%,>57,0%,0%,2.4*,?
COc1ccc(-c2csc(NCc3ccco3)n2)cc1,6%,4.6*,5µM*,·,>77,0%
O=C(O)COc1cccc(-c2ocnc2-c2nc(-c3ccccc3)c(-c3ccccc3)o2)c1,1%,·,-11%,·,·,1%
COCCn1c(N)c(C(=O)NCC2CCCO2)c2nc3ccccc3nc21 (stereo not given),·,>26,0%[25.5 µM],·,·,-1%[20.6 µM]
N#Cc1nc(-c2ccc(F)cc2)oc1N1CCCC1,·,9.5*,1%[25.5 µM],·,·,2%[20.6 µM]
CN1CCc2c(sc3c2C(=O)NC(c2ccco2)N3)C1 (stereo not given),-1%,>11,-11%,3%[1.84 µM],>77,-4%
CC(=O)N1CCN(c2ccc(NC(=O)c3ccc4c(c3)OCCO4)cc2)CC1,4%,>57,-15%,·,?,-2%
